Screening data from PubChem.
HT1080-NT tox: qHTS for induction of synthetic lethality in tumor cells producing 2HG: qHTS for the HT-1080-NT fibrosarcoma cell line; 1.6% of 360,000 active; HT-1080-NT fibrosarcoma viability, CellTiter-Glo ATP luminescence, 48 h; Potency, µM (doses to about 46.1 µM), for inactives: top-dose activity, negative = less viability, usual class: cytotoxic; AID 686970, 2013;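 note: NT is the 2HG producing partner of a matched IDH1 knockdown line; potency is the fitted concentration of half-maximal effect; 0% = DMSO-treated cells and -100% = media-only wells without cells; nearly all actives have a fitted effect of over 55% in size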
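Viability by CellTiter-Glo luminescence after 48 h compound exposure at 37C of HT-1080-NT cells (750/well, RPMI, 5% FBS). % activity scaled between DMSO wells and medium-only wells, then curve-fitted and categorized by curve class.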
12-LOX inh: Primary qHTS assay for inhibitors of human arachidonate 12S-lipoxygenase (ALOX12): Round 2 | purified 12hLO, xylenol orange hydroperoxide absorbance | Potency, µM (top dose mostly 108 µM), inactives show at the highest dose activity change, negative = inhibition, hits mostly inhibitors | Polyunsaturated fatty acid lipoxygenase ALOX12 (Homo sapiens), P18054 | AID 1671190, 2021 | 1.1% of 580,000 active; note: potency is the fitted concentration of half-maximal effect
Target sequence (P18054 whole entry, looked up): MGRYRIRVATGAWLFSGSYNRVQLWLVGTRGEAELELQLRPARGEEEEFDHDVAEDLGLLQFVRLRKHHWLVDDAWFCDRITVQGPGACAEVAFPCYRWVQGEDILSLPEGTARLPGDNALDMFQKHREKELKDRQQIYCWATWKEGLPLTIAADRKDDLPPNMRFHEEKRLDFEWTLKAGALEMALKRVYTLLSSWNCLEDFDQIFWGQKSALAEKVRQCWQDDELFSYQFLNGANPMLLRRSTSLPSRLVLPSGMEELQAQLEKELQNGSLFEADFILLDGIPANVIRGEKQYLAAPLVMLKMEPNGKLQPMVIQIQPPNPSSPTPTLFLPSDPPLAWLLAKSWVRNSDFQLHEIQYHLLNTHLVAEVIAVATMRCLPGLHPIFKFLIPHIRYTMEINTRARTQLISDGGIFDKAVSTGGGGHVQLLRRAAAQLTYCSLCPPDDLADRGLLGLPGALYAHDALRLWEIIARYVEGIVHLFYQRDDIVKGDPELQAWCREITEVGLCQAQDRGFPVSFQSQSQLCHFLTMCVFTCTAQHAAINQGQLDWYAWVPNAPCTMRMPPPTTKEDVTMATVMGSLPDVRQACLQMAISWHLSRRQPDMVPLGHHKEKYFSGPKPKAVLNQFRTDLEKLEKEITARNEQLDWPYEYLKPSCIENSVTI
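Purified human 12hLO at 150 nM in 25 mM Hepes, 0.01% Triton X-100, pH 7.0, preincubated 15 min at room temperature with compound. Reaction started with 40 uM arachidonic acid, 30 min at room temperature. Hydroperoxide measured by Fe-xylenol orange, 573/405 nm absorbance ratio.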
HT1080 IDH1KD tx: qHTS for induction of synthetic lethality in tumor cells producing 2HG: qHTS for the HT-1080-IDH1KD cell line; HT-1080 IDH1 knockdown viability, ATP luminescence, 48 h; Potency, µM (doses to about 46.1 µM), for the others: at the highest dose activity, negative = toxicity, most hits filed as cytotoxic; 2% of 360,000 active; AID 686971, 2013;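 note: potency is the fitted concentration of half-maximal effect; 0% = DMSO wells and -100% = cell-free medium wells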
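% activity derives from luminescence (CellTiter-Glo), normalised to DMSO and no-cell wells. HT-1080-IDH1KD cells, 750/well, had 48 h compound exposure at 37 °C.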
TDP1 cell noCPT: qHTS for Inhibitors of human tyrosyl-DNA phosphodiesterase 1 (TDP1): qHTS in cells in absence of CPT; Potency, µM (series often up to 46.2 µM), without a hit: top-dose activity change, negative = growth inhibition, actives largely listed as inhibitors; DT40 Tdp1-/- hTDP1 cells, no CPT, ATP luminescence, 48 h; 15% of 420,000 active; note: potency is the fitted concentration of half-maximal effect; nearly all actives have a fitted effect of over 55% in size
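Luminescent ATP content (CellTiter-Glo) served as the growth readout. Knockout chicken DT40 cells expressing human TDP1 were exposed to compounds without camptothecin for a minimum 48 hr at 37 °C.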
TDP1 cell CPT: qHTS for Inhibitors of human tyrosyl-DNA phosphodiesterase 1 (TDP1): qHTS in cells in presence of CPT | 12% of 420,000 active | chicken DT40 Tdp1-/-;hTDP1 cells + 20 nM CPT, ATP luminescence, 48 h | Potency, µM (top dose mostly 46.2 µM), for the others: at the highest dose activity change, negative = growth inhibition, most hits filed as inhibitors | AID 686979, 2013; note: potency is the fitted concentration of half-maximal effect; nearly all actives have a fitted effect of over 55% in size
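Chicken DT40 Tdp1-/- cells complemented with human TDP1, 400 cells/well, exposed to compounds plus 20 nM camptothecin for at least 48 h at 37 C; viability read as ATP content by CellTiter-Glo luminescence.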
IL1B secr inh: qHTS for Inhibitors of Inflammasome Signaling: IL-1-beta AlphaLISA Primary Screen. activity change, % at 57.5 µM. THP-1 LPS/ATP IL-1B secretion, AlphaLISA, 16 h; hits give low values. 4.7% of 360,000 active; in the data active = activity change below about -50%; inconclusive = mostly about -30% to -49%
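Secreted IL-1B measured by AlphaLISA bead assay after 16 h compound exposure of THP-1 cells; compounds (final up to 57.5 uM) added 1 h before LPS (250 ng/mL) and ATP (1.25 mM) stimulation; lower signal means less secretion.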
Starred values were filed as active, the others as inactive; i = inactive; ? = inconclusive; nt = no result shown; [ ] = another dose, or the depositor's remark. Only a selection was taken, and hits are over-represented in it overall. Unless noted, calls come from the whole dose curve; as a rule, active = well fitted curve in the direction sought with a large enough effect; inconclusive = small, poorly fitted or top-dose-only effect, or another doubt; inactive = no such curve, though single readings can be large; an effect the other way counts as inactive or inconclusive. Unless noted, % is set by controls: 0 for no effect and ±100 for the full control effect.

SMILES	HT1080-NT tox	12-LOX inh	HT1080 IDH1KD tx	TDP1 cell noCPT	TDP1 cell CPT	IL1B secr inh
O=C(CNc1cccc(S(=O)(=O)N2CCCCC2)c1)Nc1ccc(C(F)(F)F)cc1	-6%	?	-25%	?	?	12
COc1cccc(NCc2nc3c(n2Cc2ccccc2)C(=O)N(CC2CC2)CCN3)c1	nt	69%[176 µM]	nt	nt	nt	nt
CCOc1cc(CNCCSc2nnnn2C)cc(Br)c1OCc1ccc(F)cc1	23µM*	-10%	-93%	?	?	-87*
Fc1ccc(Oc2nc(-c3ccccc3)nnc2C(F)(F)F)cc1	7%	-7%	18%	-25%	?	4
CC(C)CN1CCOC[C@H](Oc2ccccc2)C1	nt	4%[176 µM]	nt	nt	nt	nt
O=C(/C=C/c1ccc([N+](=O)[O-])cc1)c1ccccc(=O)c1O	6.5µM*	?	5.8µM*	3.3µM*	2.6µM*	-98*
CCOc1cc(NC(=S)Nc2cccc(OC)c2)c(OCC)cc1NC(=O)c1ccc(C)cc1	?	0%	?	21µM*	?	5
COc1ccccc1-c1ccnc(-n2ncc(C(=O)NCCc3cccnc3)c2C2CC2)n1	nt	41%	nt	nt	nt	nt
O=C(c1cn[nH]c1-n1cnnn1)N1CCn2nc(Cc3ccccc3)cc2C1	nt	31%	nt	nt	nt	nt
CC(=O)OCC1(C)CN(c2ccccc2)N(C(=O)c2ccc(C(C)(C)C)cc2)C1=O (configuration not stated)	?	-18%	?	?	?	-2
O=C(CCN1Cc2ccccc2C1=O)N[C@H](c1cccs1)C1CC(O)C1 (some centres not stated)	nt	27%	nt	nt	nt	nt
CCCn1nnnc1NC(=O)c1ccc2ccccc2c1	-21%	-13%	-30%	18µM*	?	49
O=C(Nc1ccc(CN2CCCCC2)cc1)c1cccc(Br)c1	-18%	-11%	-28%	?	?	-55*
COc1ccc(CNC(=O)c2cnn(-c3ccccc3)c2-n2cccc2)cc1OC	nt	2%	nt	18µM*	?	nt
Cc1ccc(CN(CC(=O)NC(C)(C#N)C2CC2)C(C)C)s1 (configuration not stated)	nt	-14%	nt	nt	nt	nt
COc1cc(/C=C/C(=O)N2CCN(C(=O)/C=C/c3cc(OC)c(OC)c(OC)c3)CC2)cc(OC)c1OC	19%	nt	15%	-16%	-4%	-8
COc1ccc(Cc2nc3ccc(C(=O)NCc4cc(C)no4)cc3o2)cc1OC	-9%	-4%	-3%	?	?	25
Cc1cccc(NC(c2ccc(O)cc2)c2ccc3ccc(C)nc3c2O)n1 (configuration not stated)	-1%	?	-13%	16µM*	23µM*	-71*
Cc1cc(C)n(CCc2nc(-c3ccco3)cs2)n1	27%	?	-9%	13µM*	11µM*	25
C#CCN1C=CC(=O)[C@@H](OC(=O)Nc2ccc(Cl)cc2)[C@H]1c1ccccc1Br	4%	?	-18%	23µM*	21µM*	-10
COc1ccc(-c2cc(=O)c3c(OC(C)=O)cc(OC(C)=O)cc3o2)cc1	nt	nt	nt	?	7%	nt
COc1ccccc1NS(=O)(=O)c1ccc(-c2cnc(C)o2)cc1	nt	5%	nt	nt	nt	nt
O=C(C1CCCC1)N1CCC(CC2CC(c3ccc(Cl)cc3)=NO2)(C(=O)NCC2CCCCC2)CC1 (configuration not stated)	3%	7%	-6%	-21%	-23%	-29
